Measured values reported in PubChem BioAssay (Tox21).
Records with an inconclusive call do not appear. Calls of active or inactive are those of the source. Unless noted, calls come from the whole dose curve.

Assays:
[1] = Nuclear factor erythroid 2-related factor 2/antioxidant responsive element (Nrf2/ARE) small molecule agonists: qHTS cell viability counter screen in human keratinocytes (AID 1919968; active = well fitted curve in the direction sought with a large enough effect in the repeat runs; an effect the other way counts as inactive or inconclusive; note: nearly all actives have a fitted effect of over 55% in size)
Procedure, shortened: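 In human HaCaT keratinocytes stably expressing an ARE-driven luciferase, compound exposure lasted 23 h at 37 C under 5% CO2. Viable cells are quantified with a protease-based fluorogenic reagent (CellTiter-Fluor) read 1 h after addition.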

[2] = Nuclear factor erythroid 2-related factor 2/antioxidant responsive element (Nrf2/ARE) small molecule agonists: luciferase reporter gene qHTS assay in human keratinocytes (AID 1919969); note: nearly all actives have a fitted effect of over 35% in size
[3] = target: Gonadotropin-releasing hormone receptor (Homo sapiens) (UniProt P30968); assay: Human gonadotropin-releasing hormone receptor (GnRHR) small molecule agonists, calcium flux assay in GnRHR-HEK293 cells (AID 1920063); note: nearly all actives have a fitted effect of over 35% in size
Chain of Gonadotropin-releasing hormone receptor (Homo sapiens) (P30968 whole entry, looked up): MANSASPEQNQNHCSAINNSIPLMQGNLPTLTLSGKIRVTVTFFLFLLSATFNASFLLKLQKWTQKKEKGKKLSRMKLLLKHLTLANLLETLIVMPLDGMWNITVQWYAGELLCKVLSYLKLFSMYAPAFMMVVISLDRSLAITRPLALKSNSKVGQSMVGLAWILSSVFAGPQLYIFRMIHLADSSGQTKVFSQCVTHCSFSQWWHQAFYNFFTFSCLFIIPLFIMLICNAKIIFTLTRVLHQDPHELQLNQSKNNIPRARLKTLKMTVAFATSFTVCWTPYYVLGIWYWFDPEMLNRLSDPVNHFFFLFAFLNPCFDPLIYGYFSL
Procedure, shortened: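 Intracellular calcium rise is the read-out: engineered human GnRHR HEK293 cells, dye-loaded, are exposed to DMSO-dissolved compounds and fluorescence at Ex/Em 480/540 is tracked for 3 min.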

[4] = target: KiSS-1 receptor (Homo sapiens) (UniProt Q969F8); assay: Human kisspeptin (KISS1R) small molecule agonists, calcium flux assay in KISS1R-HEK293 cells (AID 1920064; active = well fitted curve in the direction sought with a large enough effect in the repeat runs; an effect the other way counts as inactive or inconclusive)
Chain of KiSS-1 receptor (Homo sapiens) (Q969F8 whole entry, looked up): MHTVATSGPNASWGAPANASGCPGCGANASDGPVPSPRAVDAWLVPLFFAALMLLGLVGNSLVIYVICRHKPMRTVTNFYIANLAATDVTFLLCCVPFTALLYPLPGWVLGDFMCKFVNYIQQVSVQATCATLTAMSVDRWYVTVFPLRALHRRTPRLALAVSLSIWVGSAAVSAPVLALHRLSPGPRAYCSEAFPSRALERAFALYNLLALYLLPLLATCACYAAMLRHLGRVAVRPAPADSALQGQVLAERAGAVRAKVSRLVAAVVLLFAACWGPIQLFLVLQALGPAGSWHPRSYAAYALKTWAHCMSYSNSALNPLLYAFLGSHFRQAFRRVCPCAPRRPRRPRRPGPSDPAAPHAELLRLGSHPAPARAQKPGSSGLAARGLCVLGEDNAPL
Procedure, shortened: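 Concentration-response testing used 15 concentrations in triplicate on human KISS1R-expressing HEK293 cells. Calcium-dependent fluorescence (Ex/Em 480/540) was followed kinetically for 3 min after compound transfer.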

[5] = G protein-coupled receptor (GPCR) small molecule agonists, calcium flux assay: HEK293 wild type cell line counter screen (AID 1920065)
Procedure, shortened: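 Fluorescence intensity signals activation. After overnight (18 h) culture and a 1 h calcium dye load at 37 C, compounds are added by pin tool and the plate read at 480/540 nm for 3 min in 1 s steps.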

[6] = p53 small molecule agonists, cell-based qHTS assay with human liver microsomes (AID 1963577);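 note: p53 response element beta-lactamase reporter cells with liver microsomes plus NADPH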
Procedure, shortened: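 In this qHTS, p53 response-element beta-lactamase cells receive test compound together with a microsome/NADPH activating system (0.5 mg/mL final each) and are incubated 16 h at 37 C before LiveBLAzer fluorescence detection.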

[7] = p53 small molecule agonists, cell-based qHTS assay with human liver microsomes: qHTS cell viability counter screen (AID 1963579); note: nearly all actives have a fitted effect of over 45% in size
Procedure, shortened: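 Metabolically activated exposure: compounds, human liver microsomes and NADPH (0.5 mg/mL final apiece) were added to p53RE-bla cells seeded 5 h earlier, left 16 h at 37 C, and then assessed for viability by CellTiter-Glo luminescence.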

[8] = p53 small molecule agonists, cell-based qHTS assay (AID 1963582; active = well fitted activation curve with a large enough effect in the signal ratio in the repeat runs, not every such curve was filed as active; the % refers to the signal ratio)
Procedure, shortened: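 After plating, p53RE-bla cells sat 5 h in the incubator; compounds or DMSO vehicle were pinned in; a 16 h incubation at 37 C followed; FRET substrate was added and, 2 h later at RT, fluorescence was measured.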

[9] = cAMP Responsive Elements (CRE) small molecule agonists, cell-based qHTS assay (AID 1963590)
Procedure, shortened: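 Compound exposure lasted 3 h at 37 C/5% CO2 in CRE-bla HEK 293T cells grown in assay medium with 10% dialyzed FBS and 25 mM HEPES. Reporter signal came from LiveBLAzer B/G FRET substrate, 2 h, room temperature.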

[10] = cAMP Responsive Elements (CRE) small molecule antagonists, cell-based qHTS assay (AID 1963591; active = well fitted inhibition curve with a large enough effect in the signal ratio in the repeat runs, not every such curve was filed as active; the % refers to the signal ratio)
Procedure, shortened: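 Stimulation used NKH477 at a final 0.25 uM for 3 h in compound-treated CRE-bla HEK293T cells, seeded 18 h beforehand. Reporter activity was measured with LiveBLAzer B/G FRET substrate after 2 h at room temperature.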

[11] = target: Beta-2 adrenergic receptor (Homo sapiens) (UniProt P07550); assay: Adrenergic beta2 receptor (ADRB2) small molecule antagonists, cell-based qHTS assay (AID 1963592); note: series mostly up to about 92 µM; nearly all actives have a fitted effect of over 50% in size
Chain of Beta-2 adrenergic receptor (Homo sapiens) (P07550 whole entry, looked up): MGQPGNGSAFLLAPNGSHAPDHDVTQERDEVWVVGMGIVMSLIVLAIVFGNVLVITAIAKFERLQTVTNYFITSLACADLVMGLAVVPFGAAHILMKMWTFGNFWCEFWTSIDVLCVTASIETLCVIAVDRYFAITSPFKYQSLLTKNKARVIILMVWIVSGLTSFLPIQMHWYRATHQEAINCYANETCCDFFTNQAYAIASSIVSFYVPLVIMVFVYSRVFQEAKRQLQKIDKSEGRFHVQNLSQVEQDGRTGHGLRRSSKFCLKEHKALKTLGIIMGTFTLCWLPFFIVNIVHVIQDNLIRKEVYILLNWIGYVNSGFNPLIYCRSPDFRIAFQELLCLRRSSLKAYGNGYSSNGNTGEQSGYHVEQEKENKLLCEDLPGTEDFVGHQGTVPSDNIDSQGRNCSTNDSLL
Procedure, shortened: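 Assay format: CHO-ADRB2 cells, 18-20hr seeding at 37C/5% CO2, then compound plus 1nM isoproterenol agonist mix for 0.5hr RT. Homogeneous time-resolved fluorescence cAMP detection after 1hr, expressed as 665/615 nm ratio.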

[12] = target: D(2) dopamine receptor (Homo sapiens) (UniProt P14416); assay: Dopamine D2 receptor (DRD2) small molecule agonists, cell-based qHTS assay (AID 1963594); note: nearly all actives have a fitted effect of over 35% in size
Chain of D(2) dopamine receptor (Homo sapiens) (P14416 whole entry, looked up): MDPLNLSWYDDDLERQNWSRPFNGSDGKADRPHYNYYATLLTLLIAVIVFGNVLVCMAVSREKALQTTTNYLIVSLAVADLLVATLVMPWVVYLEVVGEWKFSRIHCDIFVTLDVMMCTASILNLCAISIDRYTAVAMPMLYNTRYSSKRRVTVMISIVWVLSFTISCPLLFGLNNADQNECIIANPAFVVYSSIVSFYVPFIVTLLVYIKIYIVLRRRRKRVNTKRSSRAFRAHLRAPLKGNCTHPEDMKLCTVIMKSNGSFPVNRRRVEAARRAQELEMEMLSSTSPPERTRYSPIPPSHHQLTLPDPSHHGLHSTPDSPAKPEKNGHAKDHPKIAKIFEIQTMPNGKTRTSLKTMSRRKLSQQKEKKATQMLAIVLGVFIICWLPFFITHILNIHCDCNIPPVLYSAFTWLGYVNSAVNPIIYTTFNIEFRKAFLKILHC
Procedure, shortened: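 HEK293 cells stably expressing DRD2 were cultured 24 h at 37 C, then given Ro20-1724 (0.1 mM final) and compounds for 10 min at room temperature. NKH477 (200nM) was then added for 30 min. cAMP was read by HTRF.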

[13] = target: D(2) dopamine receptor (Homo sapiens) (UniProt P14416); assay: Dopamine D2 receptor (DRD2) small molecule antagonists, cell-based qHTS assay (AID 1963595; active = well fitted inhibition curve with a large enough effect in the signal ratio in the repeat runs, with a control signal flat; the % refers to the signal ratio)
Procedure, shortened: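 Stable D2 receptor HEK293 line, 24 h after seeding. Compound preincubated 10 min, then quinpirole (12 nM) with forskolin analogue NKH477 (200 nM), 30 min, room temperature. Detection by time-resolved FRET of cAMP.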

[14] = p53 small molecule agonists, cell-based qHTS assay with rat liver microsomes: qHTS cell viability counter screen (AID 1963580); note: nearly all actives have a fitted effect of over 45% in size
Procedure, shortened: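 Luminescent ATP readout (CellTiter-Glo, 30 min at room temperature) reports viability of p53RE-bla HCT-116 cells after 16 h at 37 C with test compounds under metabolic activation by rat liver microsomes and NADPH at 0.5 mg/mL final each.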

[15] = p53 small molecule agonists, cell-based qHTS assay: qHTS cell viability counter screen (AID 1963581); note: nearly all actives have a fitted effect of over 45% in size
Procedure, shortened: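 Luminescence from CellTiter-Glo, reflecting ATP content, serves as the cytotoxicity measure; it is taken after the 2 h reporter substrate step in HCT-116 p53RE-bla cells dosed for 16 h at 37 C.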

[16] = target: 5-hydroxytryptamine receptor 2A (Homo sapiens) (UniProt P28223); assay: 5-hydroxytryptamine receptor 2A (HTR2A) small molecule antagonists, cell-based qHTS assay (AID 1963586); note: nearly all actives have a fitted effect of over 45% in size
Chain of 5-hydroxytryptamine receptor 2A (Homo sapiens) (P28223 whole entry, looked up): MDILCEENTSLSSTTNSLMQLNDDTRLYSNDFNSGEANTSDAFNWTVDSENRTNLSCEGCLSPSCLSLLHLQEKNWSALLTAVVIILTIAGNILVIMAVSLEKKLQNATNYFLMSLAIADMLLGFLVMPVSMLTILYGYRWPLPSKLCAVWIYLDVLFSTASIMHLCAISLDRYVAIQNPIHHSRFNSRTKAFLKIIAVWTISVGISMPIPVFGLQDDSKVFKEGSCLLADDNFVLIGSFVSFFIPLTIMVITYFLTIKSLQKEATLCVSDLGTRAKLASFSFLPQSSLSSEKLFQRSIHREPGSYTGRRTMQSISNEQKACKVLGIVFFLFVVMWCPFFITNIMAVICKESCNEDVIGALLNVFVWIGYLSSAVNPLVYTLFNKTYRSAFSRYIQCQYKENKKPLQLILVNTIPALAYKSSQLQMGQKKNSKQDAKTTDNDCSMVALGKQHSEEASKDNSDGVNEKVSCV
Procedure, shortened: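 CHO cells stably expressing human HTR2A were plated for 18 h at 37 C, then loaded with calcium dye for 1 h. Compounds were preincubated 5 min at room temperature before DOI (4 nM solution) was added. Kinetic fluorescence was read for 3 min.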

[17] = target: 5-hydroxytryptamine receptor 2A (Homo sapiens) (UniProt P28223); assay: 5-hydroxytryptamine receptor 2A (HTR2A) small molecule agonists, cell-based qHTS assay (AID 1963587); note: nearly all actives have a fitted effect of over 30% in size
Procedure, shortened: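 HTR2A-CHO cells, plated 18 h at 37 C/5% CO2, dye-loaded 1 h at 37 C; compounds in DMSO added by pin tool (agonist mode). Intracellular calcium flux read as kinetic fluorescence on FDSS over 2 min at 1 s intervals.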

[18] = target: Muscarinic acetylcholine receptor M1 (Homo sapiens) (UniProt P11229); assay: Cholinergic receptor muscarinic 1 (CHRM1) small molecule antagonists, cell-based qHTS assay (AID 1963588); note: nearly all actives have a fitted effect of over 40% in size
Chain of Muscarinic acetylcholine receptor M1 (Homo sapiens) (P11229 whole entry, looked up): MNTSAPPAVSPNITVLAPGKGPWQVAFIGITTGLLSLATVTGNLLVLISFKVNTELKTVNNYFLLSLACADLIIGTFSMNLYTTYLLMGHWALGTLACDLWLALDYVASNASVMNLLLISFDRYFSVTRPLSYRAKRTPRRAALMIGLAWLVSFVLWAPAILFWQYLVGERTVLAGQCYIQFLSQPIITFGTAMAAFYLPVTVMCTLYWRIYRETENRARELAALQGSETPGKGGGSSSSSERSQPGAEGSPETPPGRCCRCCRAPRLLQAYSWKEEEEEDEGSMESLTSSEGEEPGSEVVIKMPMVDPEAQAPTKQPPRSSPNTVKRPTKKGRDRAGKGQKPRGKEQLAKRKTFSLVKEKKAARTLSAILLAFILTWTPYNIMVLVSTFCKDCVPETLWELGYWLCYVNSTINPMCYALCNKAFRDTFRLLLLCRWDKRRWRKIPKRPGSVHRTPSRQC
Procedure, shortened: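 Compounds were tested at 15 concentrations in three independent runs. Dye-loaded CHRM1-CHO cells were exposed 5 min at room temperature before stimulation by acetylcholine added at 50nM. Intracellular calcium was read kinetically on FDSS for 3 min.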

[19] = target: Muscarinic acetylcholine receptor M1 (Homo sapiens) (UniProt P11229); assay: Cholinergic receptor muscarinic 1 (CHRM1) small molecule agonists, cell-based qHTS assay (AID 1963589); note: nearly all actives have a fitted effect of over 35% in size
Procedure, shortened: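 Fluorescent calcium dye reports M1 activation in stably transfected CHO cells. Compounds, 15 concentrations, added after 1 h dye loading at 37 C; kinetic reading at 1 sec intervals.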

Measured: Potency

O=C(O)P(=O)(O)O
not listed: [14] | [15] | [16] | [17] | [18] | [19]
inactive: all other assays above

Cc1cc2c(s1)Nc1ccccc1N=C2N1CCN(C)CC1
inactive: [1] | [2] | [3] | [4] | [5] | [6] | [14] | [8] | [9] | [10]

COc1ccc(S(=O)(=O)N2c3ccc(Cl)cc3[C@@](O)(c3ccccc3Cl)[C@H]2C(=O)N2CCC[C@@H]2C(N)=O)cc1OC
not listed: [7] | [10]
inactive: all other assays above

COc1ccc(-n2nc(CCC(=O)N(C)O)cc2-c2ccc(Cl)cc2)cc1
not listed: [7] | [18]
inactive: all other assays above

CC(C)=CCCC(C)C=O (stereo not given)
not listed: [7]
inactive: all other assays above

CC(C)(C)c1cc(CCC(=O)NCCCCCCNC(=O)CCc2cc(C(C)(C)C)c(O)c(C(C)(C)C)c2)cc(C(C)(C)C)c1O
not listed: [8] | [9] | [10]
inactive: all other assays above

COc1ccccc1OC(=O)Oc1ccccc1OC
not listed: [15]
inactive: all other assays above

CN1CCN(CCCN2c3ccccc3Sc3ccc(Cl)cc32)CC1
inactive: [1] | [2] | [3] | [4] | [5] | [6] | [14] | [15] | [8] | [12]

CC(C(=O)O)c1ccc(C(=O)c2ccccc2)s1 (stereo not given)
not listed: [8] | [9] | [10] | [11] | [13] | [14]
inactive: all other assays above

CN(C)Cc1ccccc1
not listed: [15]
inactive: all other assays above

CCC=O
not listed: [8] | [16] | [19]
inactive: all other assays above

C#Cc1ccc(-c2ccccc2F)cc1
not listed: [9] | [14] | [16] | [19]
inactive: all other assays above

CC(=O)c1ccc2ccc3ccccc3c2c1
not listed: [8] | [9] | [12]
inactive: all other assays above

CCN(CC)C(=O)N1CCN(C)CC1
not listed: [7]
inactive: all other assays above
